# Source: PubChem BioAssay (National Center for Advancing Translational Sciences (NCATS))
# KDM5B inhibitor = inhibitors of human KDM5B histone demethylase; Q9UGL1; KDM5B demethylase, FDH-coupled NADH fluorescence (FDH is formaldehyde dehydrogenase); Potency, µM (series often up to 57.7 µM), usual class: inhibitors; actives 2.6% (n = 220,000); AID 1347165; active = well fitted inhibition curve with a large enough effect; also: 0% is about no effect; nearly all actives have a fitted effect of over 70% in size
# Target sequence (Q9UGL1 whole entry, looked up): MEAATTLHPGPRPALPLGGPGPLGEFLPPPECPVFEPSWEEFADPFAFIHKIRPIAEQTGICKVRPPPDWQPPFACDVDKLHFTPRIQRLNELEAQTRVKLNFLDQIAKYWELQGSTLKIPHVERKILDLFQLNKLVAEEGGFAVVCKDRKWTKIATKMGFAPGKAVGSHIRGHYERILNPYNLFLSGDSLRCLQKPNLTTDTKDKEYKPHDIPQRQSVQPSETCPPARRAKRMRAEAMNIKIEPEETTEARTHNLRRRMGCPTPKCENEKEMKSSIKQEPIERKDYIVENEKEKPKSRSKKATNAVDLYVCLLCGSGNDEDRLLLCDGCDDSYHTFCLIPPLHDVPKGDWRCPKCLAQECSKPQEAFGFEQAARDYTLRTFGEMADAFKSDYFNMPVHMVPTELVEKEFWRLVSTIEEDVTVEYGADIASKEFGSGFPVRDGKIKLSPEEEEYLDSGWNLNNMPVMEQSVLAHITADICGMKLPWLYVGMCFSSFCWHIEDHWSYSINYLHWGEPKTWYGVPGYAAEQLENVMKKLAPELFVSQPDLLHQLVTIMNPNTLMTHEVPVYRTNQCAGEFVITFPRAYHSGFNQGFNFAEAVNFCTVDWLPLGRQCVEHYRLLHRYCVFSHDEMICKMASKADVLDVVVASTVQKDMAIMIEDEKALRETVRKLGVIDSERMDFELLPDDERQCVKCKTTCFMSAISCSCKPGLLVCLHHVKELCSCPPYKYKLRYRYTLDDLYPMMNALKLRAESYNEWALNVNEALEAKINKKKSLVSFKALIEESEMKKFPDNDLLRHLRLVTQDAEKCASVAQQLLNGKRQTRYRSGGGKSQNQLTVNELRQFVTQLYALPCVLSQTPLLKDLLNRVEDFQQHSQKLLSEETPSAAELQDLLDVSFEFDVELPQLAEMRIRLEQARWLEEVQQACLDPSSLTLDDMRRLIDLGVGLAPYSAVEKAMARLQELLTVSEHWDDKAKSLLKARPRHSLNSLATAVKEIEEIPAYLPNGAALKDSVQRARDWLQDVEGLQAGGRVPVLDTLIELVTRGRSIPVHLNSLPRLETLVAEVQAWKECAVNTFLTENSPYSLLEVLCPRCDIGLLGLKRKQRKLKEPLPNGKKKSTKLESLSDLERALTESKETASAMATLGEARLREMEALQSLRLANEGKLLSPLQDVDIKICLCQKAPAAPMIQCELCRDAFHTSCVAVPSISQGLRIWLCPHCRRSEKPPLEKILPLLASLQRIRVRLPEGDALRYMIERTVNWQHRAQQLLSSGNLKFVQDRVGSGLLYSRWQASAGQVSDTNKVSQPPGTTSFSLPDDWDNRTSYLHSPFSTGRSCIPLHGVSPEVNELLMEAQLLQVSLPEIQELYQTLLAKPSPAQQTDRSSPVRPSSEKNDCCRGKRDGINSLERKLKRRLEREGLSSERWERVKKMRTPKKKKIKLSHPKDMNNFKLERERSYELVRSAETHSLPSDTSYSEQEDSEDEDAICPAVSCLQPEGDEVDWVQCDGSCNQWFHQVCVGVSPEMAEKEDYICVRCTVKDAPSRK
#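 Measured: NADH fluorescence change, 30 min, RT. System: KDM5BΔAP 200 nM final, H3K4me3 peptide, α-KG, Fe(II), ascorbate, NAD⁺ plus FDH, pH 7.5 HEPES. Compounds: titrated, 10 min pre-incubation with enzyme.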
# Numbers without * were called inactive; i = inactive; ! = repeats disagree. Many of the other results were omitted from the sample, so hits are more common in it than they were. Potency is read from the fitted curve at half-maximal effect.
SMILES,KDM5B inhibitor
O=C(NCc1ccccc1)c1ccc2c(c1)OCCN(CCC(F)(F)F)C2,i
COCCn1cnc2ccc(OCc3ccc(C(F)(F)F)cc3)nc2c1=O,i
Clc1cccc(Cn2c(-c3cncs3)nc3ccccc32)c1,i
COc1cncc(N2C[C@H]3[C@H](C2)[S+](=O)([O-])C(C)(C)C(=O)N3Cc2ccccc2)c1,7.08µM*
Cc1ccc(C(O)Cn2ccn3nc(-c4ccc(F)cc4)cc3c2=O)cc1C (configuration not stated),i
CCCCNc1oc(/C=C/c2ccccc2OC)nc1C#N,i
CCc1ccc(C2C(C#N)=C(N)N(N3CCOCC3)C3=C2C(=O)CC(C)(C)C3)cc1 (configuration not stated),i
O=C(NCCc1ccccc1F)C1CC=CCC1 (configuration not stated),i
O=C1CN(c2nc(-c3ccccc3)nc3ccccc23)CCN1,i
COC(=O)c1ccc(COC(=O)CCc2nc3ccccc3[nH]c2=O)cc1,i
CCCn1nc(C(=O)NC(C)c2ccco2)c2ccccc2c1=O (configuration not stated),i
Cc1ccc(N/N=C/c2ccc(Br)cc2)cc1Cl,i
CCCOC(=O)COc1ccc2c(=O)c(Oc3ccc(C(C)(C)C)cc3)coc2c1,i
COc1cccc(N2CCN(C(=O)CCn3ccn4nc5c(c4c3=O)CCCC5)CC2)c1,i
CN(C)C[C@@H]1CN(c2ncccn2)C[C@H]1NC(=O)c1ccc2[nH]ccc2c1,31.6µM*
Cc1ncc(-c2ccc(S(=O)(=O)Nc3ccccc3C)cc2)o1,i
S=c1sc2c(s1)SC1CC=CC1S2 (configuration not stated),i
CC(C)c1nc2nccc(-c3cc4ccccc4o3)n2n1,i
COc1cc(C(=O)NC2CCN(c3cc(-c4cccs4)[nH]n3)CC2)cc(OC)c1OC,i
CCc1noc(-c2ccn3c(CNC(=O)c4ccc(C)c(F)c4)nnc3c2)n1,i
O=C(O)CNc1ccccc1,i
CCc1ccc(C(=O)NCCCNC(=O)c2cc3ccccc3[nH]2)cc1,i
COc1cccc(Nc2cc3c(cn2)CN(C(C)=O)CCN3)c1,i
O=C(C1CCCN(c2nc3ncccc3o2)C1)N1CCN(c2ncccn2)CC1 (configuration not stated),25.1µM*
O=[S+]1([O-])NCC2(CCN(Cc3cccc4ccccc34)C2)Nc2ccccc21 (configuration not stated),i
SMILES,KDM5B inhibitor
Cc1ccc(CN2CC[C@@H]3[C@H]2C(=O)NC[C@H](CCC(=O)N2CCN(c4ccccn4)CC2)N3C)cc1,31.6µM*
Cc1nc2ccc(S(=O)(=O)N(CC(=O)N3CCCC3)Cc3ccccc3)cc2s1,i
O=C1N(Cc2ccccc2)c2ccccc2C12CCN([S+](=O)([O-])c1cccc(C(F)(F)F)c1)C2 (configuration not stated),i
COc1cccc(CC2(CO)CCCN(c3ccc(-c4nccn4C)nn3)C2)c1 (configuration not stated),20µM*
COc1ccccc1-c1nc2nccc(-c3ccccc3)n2n1,i
CCCNc1c(NC(=O)Nc2ccc(OC)c(OC)c2)c(=O)oc2ccccc12,i
O=C(Nc1cccc(C(F)(F)F)c1)c1cn2c3c(cccc3c1=Nc1cccc(C(F)(F)F)c1)CCC2,i
CN1CCN(CCCNC(=O)c2nc(-c3ccc4[nH]ccc4c3)no2)CC1,i
COC(=O)c1cccc(NC(=O)C2CC(=O)Nc3cc(F)ccc32)c1 (configuration not stated),i
CCOc1ccc(C(=O)NC2CCCN(c3cc(-c4ccc(OC)cc4)[nH]n3)C2)cc1 (configuration not stated),i
O=C(Nc1ccc(Cl)cc1)c1nc2c(o1)CCN(Cc1cccc(F)c1F)CC2,35.5µM*
O=C(NCC1CCCO1)c1cccc2ccccc12 (configuration not stated),i
CC(C)CCN1CCOc2cc(C(=O)Nc3ccc4cn[nH]c4c3)ccc2C1,i
CC(C)(C)C(=O)Nc1ccc(NC(=O)C2CCCC2)cc1,i
COCc1ccc2c(c1)c(OC(C)(C)C(=O)NC1CCC(O)CC1)nn2Cc1ccccc1 (configuration not stated),25.1µM*
COc1ccc(CCC(=O)N2CCN(C(=O)c3ccccc3)CC2)cc1,i
COc1ccc(-c2nc(-c3nnn4c3COC(c3ccc(C)cc3)C4)no2)cc1OC (configuration not stated),14.1µM*
COc1ccc(CN2C[C@H](O)C[C@H]2c2nc(-c3ccc(OC)cc3)no2)cc1,i
COCCn1c(-c2ccccc2Cl)n[nH]c1=S,i
CN(C)C[C@@H]1CN(S(C)(=O)=O)C[C@H]1NC(=O)c1c(F)cccc1Cl,i
COc1ccccc1CNC(=O)CSc1nc2ccccc2nc1N1CCCC1,i
Cn1cc([C@@H](NC(=O)c2ccc3scnc3c2)C2CC(O)C2)cn1 (some centres not stated),i
CC(C)N1CCN(C(=O)CCC[C@@H]2[C@H]3CCCN4CCC[C@@H](CN2Cc2ccccc2)[C@@H]34)CC1,i
COc1nc2ccccc2nc1N1CCC(C(=O)Nc2ccc(Cl)cc2C)CC1,i
Cc1cc(C)n(CC(=O)Nc2cc(C(F)(F)F)ccc2Cl)c(=O)c1C#N,i
SMILES,KDM5B inhibitor
CCCOc1ccc(/C=C(/C#N)c2nc3ccccc3[nH]2)cc1Br,i
COc1ccc(C(=O)NC2CCCN(c3cc(-c4ccc(Cl)cc4)[nH]n3)C2)cc1 (configuration not stated),i
Cc1cccc(OCC(=O)NCc2nnc3ccc(-c4ccccc4)nn23)c1,i
O=C(Nc1ccc(F)cc1)c1cccn2cncc12,i
COc1ccccc1CC(=O)Nc1nc(C)c(C(C)=O)s1,i
N#Cc1ccccc1CN1CCSc2ccccc21,i
CCCCn1c(=O)[nH]c(=O)c2c1nc(CSc1nnnn1-c1ccc(C)cc1)n2CCC,i
CC(C)CN1CCC(NC(=O)Cc2cc(Cl)c3c(c2)OCCO3)CC1,i
O=C(CSc1nc2ccccc2o1)c1cccc(C(F)(F)F)c1,i
CNC(=O)c1cc(-c2cccnc2)cc2c1OCCN2Cc1cccnc1,i
COc1ccc2cc(C(=O)NCCCN3CCCC3=O)c(C)nc2c1,i
Cc1ccc(CNC(=O)C2CCc3nc(N4CCN(C(=O)C(C)C)CC4)sc3C2)o1 (configuration not stated),i
C[C@H](C(=O)N1CCCC1)C1CC[C@@]2(C)Cc3sc(-c4ccccc4)nc3[C@@H](C)[C@@H]2[C@H]1O (some centres not stated),31.6µM*
CSc1ccc(-c2nc3ncccn3c2Nc2ccccc2)cc1,i
CC(OC(=O)Cn1[nH]c(=O)c2ccccc2c1=O)C(=O)Nc1ccccc1F (configuration not stated),i
COc1cc(CNC2CCCCCCC2)ccc1OCC(O)CN1CCSCC1 (configuration not stated),i
CN(C)c1ccc(C(=O)NC2CCCN(c3cc(-c4ccccc4)[nH]n3)C2)cc1 (configuration not stated),i
Cc1ccc2[nH]cc(CCNC(=O)c3ccc(F)cc3)c2c1,i
Cc1nc(Sc2cccc(C(F)(F)F)c2)c2c(-c3cccs3)csc2n1,i
CCNC(=O)N[C@H]1CO[C@H]2[C@@H]1OC[C@@H]2Nc1nccc(-c2cccc(F)c2)n1,31.6µM*
COc1ccc(/C(O)=C2\C(=O)C(=O)N(c3ccccn3)C2c2ccc(C(C)C)cc2)cc1 (configuration not stated),i
O=C(NCC1CCCO1)c1noc(-c2ccc[nH]c2=O)n1 (configuration not stated),28.2µM*
COc1ccc(C)cc1-n1nnnc1SCc1noc(CC(C)C)n1,i
COc1cc(NC(=O)CCc2c[nH]c3ccccc23)cc(OC)c1OC,i
Cc1cc(C)cc(C(=O)NCc2nnc3ccc(-c4ccccc4)nn23)c1,25.1µM*
O=C(NC1CCCC1)C1CCCN(C2CCN(C3Cc4ccccc4C3)CC2)C1 (configuration not stated),31.6µM*
COCCNc1cc(-c2noc([C@@H]3CCCN3CC(C)C)n2)ccn1,31.6µM*
COc1ccc(OC)c(NC(=O)c2cc3c(N4CCSCC4)nc(C)cn3n2)c1,i
CCc1[nH]ncc1C(=O)N[C@H]1CC[C@H](Nc2nccc(-c3ccccn3)n2)C1,12.6µM*
